Compound activity (PubChem BioAssay)
tim10-1 inh: growth inhibitors of tim10-1 mutant yeast | S. cerevisiae tim10-1 ts strain growth, BacTiter-Glo, 24 h | inhibition, % at 20 µM | 330,000 tested, 2.2% active | AID 463190;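 active = inhibition of at least 40%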;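 also: mutant grown at 25 °C; 0% = DMSO wells with yeast and 100% = wells holding no yeast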
TIM10 inh: inhibits growth of TIM10 yeast strain | 330,000 tested, 1.4% active | S. cerevisiae TIM10 strain growth, BacTiter-Glo luminescence, 24 h | AID 463195 | inhibition, % at 10 µM;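 active = inhibition of 40% or more at the single tested concentration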;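 also: wild-type TIM10 isogenic control strain grown at permissive 25 °C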
SKKanGAS inh: inhibitors of SKKanGAS S. pyogenes growth in kanamycin (SK-promoter or general growth effect); 300,000 tested, 1.3% active; BacTiter-Glo, 6 h; inhibition, % at 7.5 µM;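 active = mean replicate score, as percent of positive control median, at least 50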;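 also: strain carries kanamycin resistance gene driven by streptokinase promoter and grows in 40 µg/ml kanamycin; loss of luminescence reflects streptokinase promoter inhibition or plain growth inhibition; 0% = median of DMSO wells and 100% = positive control at its reference dose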
NALP3 yeast inh: blocks the NALP3 inflammasome reconstituted in yeast | AID 2825 | 330,000 tested, 0.39% active | inhibition, % at 10 µM | Yeast reconstituted NLRP3/ASC/caspase-1, beta-gal luminescence, 24 h;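 active = inhibition of 50% or more; inactive = inhibition below 50%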;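 also: plate controls were induced DMSO wells for no effect and uninduced yeast grown without galactose for full effect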
tim23-1 inh: inhibits growth of tim23-1 mutant yeast; 330,000 tested, 1.3% active; AID 463212; S. cerevisiae tim23-1 growth, BacTiter-Glo luminescence, 24 h; inhibition, % at 20 µM;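 active = growth inhibition of the mutant yeast at or above 50%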;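 also: temperature-sensitive mutant grown at 25 °C; plate controls were DMSO-treated mutant yeast for no effect and medium wells lacking yeast for full effect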
tim10-1 confirm: confirmation of tim10-1 mutant yeast growth inhibitors. AID 463213. 7,400 tested, 56% active. inhibition, % at 20 µM. S. cerevisiae tim10-1 ts strain growth, BacTiter-Glo, 24 h. shares compounds with tim10-1 inh;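 active = inhibition of yeast growth at or above a set limit in either of two repeat tests at 20 µM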;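 also: tim10-1 mutant grown at permissive 25 °C to find synthetic lethal compounds; 0% = DMSO yeast wells and 100% = medium wells without yeast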
TIM10 conf: TIM10 yeast growth inhibition, confirmed; shares compounds with TIM10 inh; S. cerevisiae tim10 strain growth, BacTiter-Glo luminescence, 24 h; inhibition, % at 10 µM; 4,600 tested, 63% active; AID 463215;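 active = inhibition of yeast growth at or above a set limit in either of two replicates at 10 µM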;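 also: this counterscreen used the strain with wild-type TIM10; 0% = yeast with DMSO and 100% = medium wells lacking yeast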
tim23-1 confirm: tim23-1 yeast growth inhibition, confirmed; shares compounds with tim23-1 inh; S. cerevisiae tim23-1 growth, BacTiter-Glo luminescence, 24 h; inhibition, % at 20 µM; 4,400 tested, 83% active; AID 463218;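 active = inhibition above about 39% in either of two replicate wells at 20 µM, limit read from the data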;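 also: temperature-sensitive tim23-1 mutant grown at 25 °C; 0% = DMSO wells with yeast and 100% = medium wells without yeast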
Starred values were filed as active, the others as inactive; x = no result given. In the library only some 4.6% were active in any assay of this set; here they are far more common.

SMILES	tim10-1 inh	TIM10 inh	SKKanGAS inh	NALP3 yeast inh	tim23-1 inh	tim10-1 confirm	TIM10 conf	tim23-1 confirm
N/C(Cc1ccc([N+](=O)[O-])cc1)=N\OC(=O)c1cccc(Br)c1	70*	95*	-6	19	91*	43*	95*	86*
CC(C)CC(OC(=O)CC1Sc2ccccc2NC1=O)C(=O)NC1CCCC1 (centres undefined)	19	32	0	-1	28	x	x	x
Fc1ccc(NC(=S)NCCc2ccccc2)c(F)c1F	40*	41*	13	37	51*	19	35*	49*
O=C(NC(=S)Nc1ccc(Br)c(Cl)c1)C1CC1	43*	25	19	24	62*	22	x	54*
CSc1nc2ccc(NS(=O)(=O)c3c(Cl)cccc3Cl)cc2s1	43*	35	34	24	52*	30*	x	57*
O=C(NC(=S)NCCc1ccccc1)c1ccccc1	45*	43*	-1	7	55*	20	41*	48*
Cn1cc(C(CO)Cc2ccccc2)c2ccccc21 (centres undefined)	2	-4	x	30	22	x	x	x
COc1ccc(/C=C2\SC(N3CCc4ccccc4C3)=NC2=O)cc1	55*	53*	10	25	65*	50*	-14	52*
Cc1ccc(CNS(=O)(=O)c2ccc(C)s2)cc1	29	9	-11	24	39	x	x	x
O=C(Nc1ncc(Br)s1)C(Cc1ccccc1)n1cccc1 (centres undefined)	63*	58*	18	-5	67*	54*	57*	54*
COc1ccc2c(c1)-c1nc(NC(=O)c3ccco3)sc1CC2	58*	25	14	16	57*	53*	x	61*
CCCCCCCCNC(=O)/C(C#N)=C/c1ccc2c(c1)OCCO2	36	28	-6	28	30	x	x	x
CC(=O)c1c(C)[nH]c(C(=O)Nc2nccs2)c1C	11	4	-11	4	7	x	x	x
O=C(c1ccc(-c2cccc([N+](=O)[O-])c2)o1)N1CCN(c2ccc([N+](=O)[O-])cc2)CC1	22	5	x	21	27	x	x	x
Cc1nn(CC(C)C)c(Cl)c1C(=O)N(C)CC(=O)Nc1c(Cl)cccc1Cl	13	8	-1	4	9	x	x	x
O=C(Cn1cccn1)N1CCCC(N2CCN(c3ccccc3F)CC2)C1 (centres undefined)	10	3	-5	4	14	x	x	x
O=C(NC(=S)Nc1cccc(C(F)(F)F)c1)c1ccc2nonc2c1	51*	27	0	17	56*	22	x	63*
C=CCn1c(SCC(=O)N(CCOC)c2c(N)n(CCCC)c(=O)[nH]c2=O)nnc1-c1ccc(Cl)cc1	-13	7	15	20	-1	x	x	x
Cc1ccccc1NC(=O)C(=Cc1ccc(C(=O)O)cc1)C(=O)Nc1ccccc1C	x	x	4	x	x	x	x	x
O=Cc1ccc(Sc2nnc(-c3ccccc3)o2)c([N+](=O)[O-])c1	48*	42*	-6	23	55*	35*	18	58*
COC(=O)c1ccccc1NC(=O)CCS(=O)(=O)c1ccc(Br)s1	44*	33	-3	-11	55*	44*	x	47*
NC(=O)N=Nc1c2[nH]c3ccccc3nc-2c2ccccc12	44*	52*	72*	42	56*	45*	62*	52*
CCn1c(CCC(=O)N(C)CC(=O)Nc2cccc(F)c2)nc2cc(S(=O)(=O)N(C)C)ccc21	3	-2	-4	4	-10	x	x	x
Cc1cc(N=Nc2ccccc2C(=O)O)c(C)c(C)c1O	-90	-98	28	29	-19	x	x	x
Cc1cc(OC(=O)c2cccc(F)c2)c([N+](=O)[O-])c(=O)[nH]1	-13	7	-3	-1	8	x	x	x
SMILES	tim10-1 inh	TIM10 inh	SKKanGAS inh	NALP3 yeast inh	tim23-1 inh	tim10-1 confirm	TIM10 conf	tim23-1 confirm
Fc1ccc(COc2ccccc2C(=S)N2CCCC2)cc1	27	9	-1	9	35	x	x	x
CC1(S(=O)(=O)O)CC(=O)c2ccccc2C1=O (centres undefined)	41*	32	23	-7	67*	28	x	63*
CCOc1ccc(Br)cc1S(=O)(=O)NC1CCCC1	1	-3	x	34	23	x	x	x
COc1ccccc1C(=O)Nc1cc(Cl)ccc1O	8	0	-2	44	-19	x	x	x
COc1cc(C(=O)Nc2nc3ccccc3[nH]2)ccc1OC(F)F	15	7	44	7	15	x	x	x
O=C(Nc1cccc(-c2cc3ccccc3oc2=O)c1)c1ccc(Br)o1	39	43*	9	26	56*	x	47*	62*
CC(C)(C)C1C/C(=C/c2ccccn2)C(=O)/C(=C/c2ccccn2)C1 (centres undefined)	66*	69*	5	27	68*	70*	75*	27
Cc1ccccc1N=Cc1c(O)n(-c2nccs2)c(=O)c2ccccc12	48*	47*	-4	13	59*	47*	46*	56*
CN(C1=C(NC(=O)c2ccc(Cl)cc2)C(=O)c2ccccc2C1=O)c1ccccc1	65*	66*	2	15	68*	61*	-10	72*
COc1ccccc1[C@@]1(C)ON(c2ccccc2C(F)(F)F)C1=O	-98	65*	x	39	63*	x	55*	-93
O=C(NC(=S)Nc1ccccc1N1CCCCC1)c1ccco1	49*	52*	-10	-43	54*	37*	-18	51*
COc1ccc(-n2nc3c(c2NC(=O)c2ccccc2S(=O)(=O)C(F)F)CS(=O)(=O)C3)cc1	4	4	7	14	16	x	x	x
N/C(=N\OC(=O)COc1ccccc1Cl)c1ccc(Cl)cc1	70*	54*	26	34	60*	49*	43*	76*
Clc1ncnc2scc(C3COc4ccccc4O3)c12 (centres undefined)	53*	30	23	16	52*	31	x	31
COc1ccccc1C/C(N)=N/OC(=O)COc1cccc(C)c1C	63*	53*	13	-2	70*	68*	46*	62*
COCCN1Cc2cccc(C(=O)Nc3cccnc3)c2C1=O	25	11	x	9	9	x	x	x
Nc1c(N2CCCCC2)c2ccccc2oc1=O	12	12	9	1	-6	x	x	x
O=C(NCc1ccccc1)C(c1ccco1)N(C(=O)c1csnn1)c1ccccc1 (centres undefined)	-2	-16	-4	14	16	x	x	x
N/C(=N\OC(=O)c1cc(-c2ccccc2)nc2ccccc12)c1ccc(Cl)cc1	59*	89*	-8	-14	70*	44*	87*	42*
